# Measurements from PubChem BioAssay AID2763 (National Center for Advancing Translational Sciences (NCATS), 2010).
# Inconclusive results are not listed. A number with no mark means an inactive call. Calls of active or inactive are those of the source. The call rests on the fitted dose curve; in most records, active means well fitted inhibition curve with a large enough effect; inconclusive means small, poorly fitted or top-dose-only effect, or effect the other way; inactive means no such curve, though single readings can be large or run the other way.
# Assay: Concentration response confirmation VP16 counterscreen for inhibitors of ROR gamma transcriptional activity; further: nearly all actives have a fitted effect of over 70% in size
# Settings: Drosophila S2 Gal4-VP16 UAS-luciferase, luminescence, 20 h; series mostly up to 46.1 µM; activity change, negative = inhibition: at the top concentration
# In short: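 Luciferase counterscreen: UAS-driven Photinus reporter in S2 cells expressing copper-inducible Gal4-VP16 fusion, 600 cells/well. Induced with copper sulfate (700 uM final) 1 hr after compound, incubated 20 hr at ambient temperature before luminescence detection.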
# On the % scale 0 is the no-effect control and ±100 the full control effect; potency means the concentration at half of the fitted maximal effect.
SMILES,"activity change, negative = inhibition [%]",Potency
O=C(CSc1n[nH]c(=O)n1-c1ccc2c(c1)OCCO2)Nc1ccccc1,6.27,
CCOC(=O)[C@@H]1[C@H]2COc3cc(OC)ccc3[C@@H]2N2C(=O)N(c3ccc(C)cc3)C(=O)[C@@]12C,7.17,
CCOC(=O)c1nnsc1Nc1ccc(C)c(C)c1,22.9,
Fc1cccc2sc(Nc3nnc(-c4ccco4)o3)nc12,,6.28 µM (active)
COc1ccc(-c2nnc(-c3ccc(N(C)C)cc3)o2)cc1,-19.3,
C=C(C)c1cccc(C(C)(C)NC(=O)N2CCN(CC)CC2)c1,-13.2,
CCN(CC(=O)Nc1ccc2c(c1)CCC2)Cc1nc2ccccc2c(=O)[nH]1,,15.8 µM (active)
CC(C)CC(=O)NS(=O)(=O)c1ccc(N)cc1,-12.3,
CCN(CC)C1CC(=O)N(c2cccc(C)c2)C1=O (stereo not given),,25 µM (active)
c1csc(CCNc2ncnc3sc4c(c23)CCC4)c1,,25 µM (active)
COc1ccc(CNS(=O)(=O)c2ccc3c(c2)CCN3C(=O)C2CC2)cc1,-5.25,
Cc1nnc(SCC(=O)Nc2ccc(S(=O)(=O)Nc3ccc(Cl)nn3)cc2)s1,-1.14,
Cc1ccc(-c2noc(CCC(=O)N(C)c3ccccc3C)n2)cc1,3.03,
COc1ccc(CNC(=O)COC(=O)C2CC3C=CC2C3)cc1 (stereo not given),0.307,
Cc1nn(-c2cc(C)c3ccccc3n2)c2c1C1C(C2)C1(C)C (stereo not given),,22.3 µM (active)
O=C(NCC1CCCO1)C(C(=O)c1ccccc1)n1ccccc1=O (stereo not given),1.49,
CCn1cc(C(=O)O)c(=O)c2cnc(N3CCN(C(=S)NC(=O)c4ccccc4)CC3)nc21,14.3,
COc1ccc(-n2ncc(Cl)c(Cl)c2=O)cc1,,19.9 µM (active)

SMILES,"activity change, negative = inhibition [%]",Potency
COc1ccc(C(=O)Nc2scc(-c3ccc(Cl)cc3Cl)c2C(N)=O)cc1,-28.8,
COc1cc(OC)c(C2=NOC(C(=O)NCc3cccnc3)C2)cc1Cl (stereo not given),4.77,
CC(C)(C)c1ccc(-c2noc(CCC(=O)Nc3cccnc3)n2)cc1,,1.99 µM (active)
COc1ccc(-c2cc(-c3nnc(COC(=O)c4ccncc4)o3)c3ccccc3n2)cc1OC,-17.6,
COc1ccc2[nH]c(C)c(CCN(Cc3cccs3)C(=S)Nc3ccccc3OC)c2c1,37.2,
CCN1CCCc2cc(CN(CCN3CCOCC3)C(=S)Nc3ccc(C)cc3)ccc21,,11.2 µM (active)
COc1ccc2nc(NC(=O)c3sc4nc(C)cc(C)c4c3N)sc2c1,,0.0791 µM (active)
CC1Oc2ccccc2N(CC(=O)NCCN2CCOCC2)C1=O (stereo not given),-6.52,
O=C(/C=C/c1c(F)cccc1Cl)N1CCc2ccccc2C1,7.93,
COc1cc(CNS(=O)(=O)c2ccc3c(c2)CC(C)N3C(=O)C2CCC2)cc(OC)c1OC (stereo not given),,9.96 µM (active)
Cc1ccc(OCCCC(=O)Nc2nc3ccccc3[nH]2)cc1,10.7,
O=C(NC(=S)Nc1nc(-c2ccccc2)cs1)c1cncc(Br)c1,,7.91 µM (active)
CCOC(=O)c1sc(NC(=O)c2sc(C)nc2C)nc1C,-0.602,
CN(Cc1ccccc1)c1ncnc2ccc(Br)cc12,-13.1,
COc1ccc(-c2cc(-c3ccccc3)n[nH]2)c(O)c1,,19.9 µM (active)
CC(=O)c1cnc2nc(C(F)(F)F)nn2c1C,1.06,
O=C(COc1ccccc1)NNc1nc2c(F)cccc2s1,9.29,
